# System: PPARg:RXRa 270nM:90nM, anti-RXR (NR concentration 270 nM, RXRa partner concentration 90 nM)
# Assay: PBM binding z-score (relative to random genomic background probes); higher = stronger binding; sequences stand for … in GC…GCGATTGACAGCGTAGAATGAAGG
# How it was run: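 Antibodies against each partner of ligand-free nuclear receptor dimers (one per run) detected binding on custom Agilent 4×180K protein-binding microarrays after 1 h incubation. The double-stranded probes had 34-nt variable regions carrying direct-repeat seeds, single-nucleotide variants, half-site ablations and random human genomic background sequences. Binding z-scores, from regression-normalized fluorescence, use the random background probes as reference.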
row,Sequence,PBM binding z-score
1,ACCGAAAGGTCGAGGTGAGTATAGAGAAAGGGAA,3.78
2,CCTAGCAGGCCAATCTGGGTCACTCATGGCTTGA,1.93
3,CCTTACGGGTCACTCCAGGTTATAGCATCGGAGT,3.74
4,CGAATTAGGTCATCCAGGACAGTGAATACATTGA,6.52
5,CAAACTAGGTCAAAGTCAAAGTCGGTTTGTGCCA,7.7
6,TCTTGTAGATCAAACGTTAAGAAAGCCGAAGCCT,3.17
7,TCTTGTAGATCAACAGGAGGTTAGGAAAGATCGA,1.06
8,CAAACTAGGTCAAGAGTTCAAAGTCCGCTTCCCG,7.81
9,CCCAGTAGGTTATGGGGCATTCAGGCAACGGTGA,5.47
10,CGTCCAATGTCAGCAGGTCAGTGAAAGCGACGTG,0.0995
11,ATCGAAAGGACGACGAGGTGAGTATACACCGTTT,-0.0154
12,ATATGCAGGTTAGCTGGGGTCATTCAGACTAGGC,3.4
13,TTACCAAGGTGAAGGTCGTTGACCCCTCTGTAGA,4.59
14,CCTTACGGGTCACGAGGTTAAAGCACGACGAGCG,7.25
15,GCGACTGGGGCAAAGCAGGTTAACATAAGGTTGG,1.19
16,ATATGTAGGTTATCGGGTCATTGAGTTTGCGCAT,6.33
17,CCTAGCTGGTCAGGAGGTCACACACCGGATATGA,3.59
18,TCTTGTAGATCCATAGAGGTTAAGAAAGTGCGCT,1.18
19,TAGCCTGGGTCATTGGGCCAGTATAGTACGCATC,3.62
20,TTACCAAGGTGAAGGTCTTTGATCCCTCTGTAGA,2.45
21,ACAAGTTGGTCAGCTGAGGTCACACACAATTCGG,2.38
22,CGCACTAGGTCAAGGACAGTGAATCTCCGCACGC,5.97
